# High-throughput results deposited in PubChem by National Center for Advancing Translational Sciences (NCATS).
# Marburg entry inh: inhibitors of Marburg virus binding or cell entry | Marburg virus pseudotyped entry inhibition, cell reporter | Potency, µM (top dose mostly 37.8 µM), inactives show top-dose activity change, negative = inhibition, actives largely listed as inhibitors | hit rate 1.8% among 300,000 | AID 540276; calls by dose curve; tested in HEK293 cells; also: potency is read from the fitted curve at half-maximal effect
# HCV inh: inhibitors of hepatitis C virus infection; Huh7.5.1 HCVcc-Cre infection, luciferase reporter, 44 h; Potency, µM (series often up to 41.8 µM), for inactives: at the highest dose activity change, negative = inhibition, hits mostly inhibitors; hit rate 3.4% among 340,000; AID 651820; active = well fitted inhibition curve with a large enough effect; inconclusive = small, poorly fitted or top-dose-only effect, or another doubt; inactive = no such curve, though single readings can be large or run the other way; also: potency is read from the fitted curve at half-maximal effect
#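 Infectious HCV cell culture screen: compound-treated cells (1,000/well, pre-plated 4 h) are infected with HCVcc-Cre at roughly 0.5 moi and grown 44 h. Infection is quantified by luciferase signal after 15 min substrate incubation at room temperature.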
# FMDV antiviral: blocks foot and mouth disease virus. FMDV antiviral cell-based qHTS. hit rate 1.2% among 410,000. Potency, µM (series often up to 57.9 µM), without a hit: at the highest dose activity change, negative = inhibition, actives largely listed as inhibitors. AID 1159524; calls by dose curve; tested in HEK293T cells; also: read-out not given here; potency is read from the fitted curve at half-maximal effect; nearly all actives have a fitted effect of over 45% in size
# LASV entry inh: Lassa virus entry inhibition; Lassa virus pseudotype entry inhibition, cell reporter; Potency, µM (series often up to 37.9 µM), for the others: at the top dose activity change, negative = inhibition, most hits filed as inhibitors; hit rate 1.2% among 300,000; AID 540256; calls by dose curve; tested in HEK293 cells; also: potency is read from the fitted curve at half-maximal effect; nearly all actives have a fitted effect of over 50% in size
# HCMV antiviral: inhibitors of human cytomegalovirus; HFF cells, HCMV-luciferase reporter, 72 h; active compounds read low; activity change, negative = inhibition, % at 57.5 µM; hit rate 4.5% among 410,000; AID 1259415; in the data active = activity change below about -60%; inconclusive = no clear call, values can overlap the other calls; inactive = above about -39%
#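 After 16 h attachment at 37C, HFF cells received test compound and HCMV-luciferase (1 PFU/cell); reporter luminescence read 72 h later, data normalized against buffer-only and known inhibitor Salinomycin.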
# The depositor's hits bear a star; ? = inconclusive; . = no result given; [ ] = dose if it differs, or a comment. Shown are actives, neighbours in structure and some others; about 7.9% of the full set was active somewhere. % is scaled to controls: 0 for no effect and ±100 for the full control effect.
SMILES,Marburg entry inh,HCV inh,FMDV antiviral,LASV entry inh,HCMV antiviral
Cc1ccc(C(=O)N2CCC(N3CCN(Cc4ccc(F)cc4)C(=O)C3=O)CC2)cc1,.,.,6.2%,0.6%[46.1 µM],0.2
COc1ccc2nc(C)cc(Nc3ccc(N4CCOCC4)cc3)c2c1,?,?,.,-16.1%,-86.5*
CC(NC(=O)CSc1ncccn1)c1ccc(Cl)cc1Cl (stereo not drawn),-1.7%[46.1 µM],-9.3%,-1.8%,9.3%[46.1 µM],12.9
COc1ccc2c(c1OC)c(=O)n1c3ccc(OC(C)C(=O)NCCN4CCOCC4)cc3c3ccnc2c31 (stereo not drawn),.,?,-19.5%,.,-2.9
O=C(O)c1ccccc1C(=O)N1CC=C(c2ccccc2)CC1,11.1%,?,-21.9%,0.3%,-30.0
O=C1C(=O)N(CCN2CCOCC2)[C@@H](c2ccccn2)/C1=C(\O)c1ccccc1,23.2%,.,.,.,.
CCOC(=O)CS(=O)(=O)c1nc(-c2ccccc2)cc(C(F)(F)F)n1,?,?,22.4µM*,?,-102.6*
CCN(CC(=O)Nc1ccccc1SC)Cc1nc2ccccc2c(=O)[nH]1,-2.2%[46.1 µM],11.2µM*,-24.1%,0.7%,18.8
Cc1cccc(CN2CCC(C(=O)Nc3cccc(-c4cccc(F)c4)c3)CC2)n1,.,7.94µM*,-25.6%,.,-33.5
COc1ccccc1N1CCN(c2ncnc3c2cnn3-c2cc(Cl)ccc2C)CC1,.,.,11.2µM*,-8.1%[46.1 µM],?
CC(C)Oc1ccc(C(=O)NCC(c2ccc(N(C)C)cc2)N2CCc3ccccc32)cc1 (stereo not drawn),.,.,-1.9%,?,?
CCc1cccc(Nc2ncnc3onc(-c4ccc(F)cc4)c23)c1,.,.,?,3.8%[46.1 µM],-31.5
CC1CCCC(C)N1C(=O)c1ccc(S(=O)(=O)NCc2ccco2)cc1 (stereo not drawn),7.5%[46.1 µM],10.8%,-12.1%,19.7%,-76.1*
Clc1ccc(-c2noc3ncnc(NCCCN4CCN(c5ccccc5)CC4)c23)cc1,.,.,?,-24.1%[46.1 µM],?
Cc1ccc(-n2nc3c(=O)n(CCCC(=O)NC(C)c4ccccc4)nc(C)c3c2C)cc1 (stereo not drawn),.,.,-5.6%,-7.8%[46.1 µM],22.2
CC1(C)NC(C)(C)/C(=C\c2cccs2)C(=O)C1=O,12.6µM*,-15.7%,-14.7%,26.0%,-26.4
Cc1ccc(Nc2nc(-c3ccccc3)nc3ccccc23)cc1,.,.,0.0%,25.7%[46.1 µM],?
COc1ccc2c(c1)C(n1c(C)ccc1C)C(=O)N2Cc1ccc(Cl)nc1 (stereo not drawn),.,.,.,.,-8.7
C[C@H](ON=C1[C@H]2CCn3c(=O)n(-c4ccccc4)c(=O)n3[C@@H]2[C@H](O)[C@@H]2O[C@H]12)c1cn([C@H](CO)Cc2ccccc2)nn1,6.8%[14.2 µM],.,.,?,.
CN=c1scc(-c2cccs2)n1/N=C/c1ccccc1O,0.282µM*,12.6µM*,3.98µM*,1.26µM*,-98.3*
COc1ccc(S(=O)(=O)c2c(SC)nn(CC(=O)Nc3ccc(C)c(Cl)c3)c2N)cc1,.,.,0.0%,?,-10.9
NCCC(=O)N1c2ccccc2Sc2ccc(Cl)cc21,.,?,-25.8%,.,34.7
CNc1cc(-n2nc(C)cc2-c2ccccc2)ncn1,6.3%[46.1 µM],-19.5%,-15.3%,-20.3%,25.0
COC(=O)C1=C(C)NC(=O)/C1=C\c1cccs1,-12.4%,?,9.0%,-0.2%,-8.2
O=C(NC(=O)c1ccccc1O)c1ccc2c(c1)CCO2,?,-3.9%,-13.4%,11.2µM*,-9.8
SMILES,Marburg entry inh,HCV inh,FMDV antiviral,LASV entry inh,HCMV antiviral
COc1ccc(/C=N/NC(=O)c2ccc(-c3ccccc3)cc2)cc1O,9.9%,?,?,?,-60.2*
CCC(C(=O)Nc1c(C)cc(C)cc1C)n1c(=O)c(-c2ccccc2NC(C)=O)nc2ccccc21 (stereo not drawn),-3.6%[46.1 µM],.,-9.1%,?,-2.2
CCOC(=O)C(=CNc1ccc(-c2ccco2)c(Cl)c1)C(=O)OCC,.,?,-22.5%,.,?
Cc1ccsc1C(=O)NCCC(c1ccccc1)c1ccccc1,12.6µM*,-10.0%,-8.5%,?,13.1
COc1cccc(CN(C)C(=O)c2cc(COc3ccc4ncccc4c3)on2)c1,-22.5%[46.1 µM],5.62µM*,11.2µM*,?,-86.2*
O=C1C(Cl)=C(N2CCCCC2)C(=O)C(Cl)=C1c1cnc(N2CCCCC2)s1,?,?,-2.5%,11.6µM*,.
FC(F)(F)c1cnc(N2CCN(C(=S)NCc3ccccc3)CC2)c(Cl)c1,12.6µM*,-26.6%,-17.0%,?,-24.1
Oc1ccccc1C(Nc1nccs1)c1ccc2cccnc2c1O (stereo not drawn),11.6µM*,4.47µM*,-13.6%,7.3µM*,-93.4*
